The target of test [1] is Lysosomal acid glucosylceramidase (Homo sapiens) (UniProt P04062). As to the kind of experiment: Glucocerebrosidase-p2 (AID 348; in the data active = potency below about 10 µM; note: potency is the fitted concentration of half-maximal effect). As to conditions: purified GBA, blue fluorogenic substrate, 40 min. The method, boiled down:
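Compounds titrated from 0.6 nM upwards against 0.2 nM enzyme in pH 5.9 citric acid/KH2PO4, taurocholate, tween-20; blue fluorogenic substrate 80 uM, 40 min room temperature, stopped and read Ex 365/Em 440 for AC50.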

Test [2] can be described thus: AP1 Signaling Pathway (AID 357; active = well fitted curve in either direction with a large enough effect, not every such curve was filed as active;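 note: ME-180 reporter cells stimulated with EGF at its EC50 level; % is set by controls: 0 for no effect and ±100 for the full control effect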). As to conditions: ME-180 AP-1-bla reporter, EGF-induced, beta-lactamase ratio, 5 h; at 7.69 µM (top of the series) unless noted. The method, boiled down: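 In this screen, ME-180 cells in Opti-MEM with 0.5% dialyzed FBS received EC50 EGF and compound titrations for 5 h. AP-1 reporter beta-lactamase was detected via CCF4 ratio, giving AC50 for positive and negative modulators.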

Test [3] in a line: NFAT Signaling Pathway (AID 444; active = well fitted curve in either direction with a large enough effect, not every such curve was filed as active;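 note: carbachol stimulus at about its EC50 of 1 µM final; % is set by controls: 0 for no effect and ±100 for the full control effect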). As to conditions: Jurkat NFAT-bla M1, carbachol, beta-lactamase ratio, 5 h; at 7.69 µM (top of the series) unless noted. The gist of the method: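 Read-out: CCF4 FRET ratio (460 nm/530 nm) after 1 h RT dye loading, used for %activity and AC50 from titration series. Cells: Jurkat NFAT-β-lactamase/M1 line, treated with compound plus 1 uM carbachol for 5 h, 37 °C.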

The nature of test [4]: Stat Signaling Pathway (AID 446; active = well fitted curve in either direction with a large enough effect, not every such curve was filed as active;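 note: ME-180 cervical cancer cells given 40 pM IL-6 alongside compound; SIE-controlled beta-lactamase reporter measured as 460/530 nm FRET emission ratio; % is set by controls: 0 for no effect and ±100 for the full control effect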). As to conditions: ME-180 SIE beta-lactamase reporter, IL-6 stimulated, 5 h; at 7.69 µM (top of the series) unless noted. The gist of the method:
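IL-6/STAT signaling read in ME-180 cells via an SIE beta-lactamase reporter. Stimulus was 40 pM IL-6 (its AC50) for 5 hrs, so both activation and inhibition register.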

Test [5] has as its target Glucocorticoid receptor (Homo sapiens) (UniProt P04150). As to the kind of experiment: GR-GFP Redistribution (AID 450;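 active = compounds whose dose series gives a full or clear partial fitted curve of increased nuclear translocation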; note: potency is the fitted concentration of half-maximal effect). As to conditions: U2OS GR-GFP nuclear translocation, laser cytometry, 2 h.
Test [6] has the same target. In words: GR-EFC Redistribution (AID 451; calls by dose curve; note: potency is the fitted concentration of half-maximal effect). As to conditions: CHO-K1 GR-EFC translocation, beta-gal luminescence, 2 h. The gist of the method: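 Translocation of GR-ED fusion to nuclear EA restores b-gal, read by luminescence after 1 h room-temperature detection. Engineered CHO-K1 biosensor cells, 1,000/well, exposed 2 h at 37 C to titrations up to 46 uM final.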
Test [7] addresses Dual specificity protein kinase CLK4 (Homo sapiens) (UniProt Q9HAZ1). In words: qHTS Assay for Inhibitors of CDC-like Kinase 4 (Kinase-Glo Assay) (AID 1770). Note: % is set by controls: 0 for no effect and ±100 for the full control effect; nearly all actives have a fitted effect of over 65% in size. As to conditions: recombinant Clk4, Kinase-Glo ATP depletion luminescence; series mostly up to 66.7 µM. The gist of the method: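 25 nM Clk4 with 100 uM RS repeat peptide and 1 uM ATP (final) in Tris pH7.5, 10 mM MgCl2, 4.5 h at room temperature. Remaining ATP measured by Kinase-Glo luciferase luminescence.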
A general note: qHTS replaces the single test concentration by a dilution series.

Test [8] has the same target. In words: qHTS Assay for Inhibitors of CDC-like Kinase 4 (ADP-Glo Assay) (AID 1771). Note: % is set by controls: 0 for no effect and ±100 for the full control effect; nearly all actives have a fitted effect of over 70% in size. As to conditions: recombinant CLK4, ADP-Glo luminescence; series mostly up to 80 µM. The gist of the method:
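25 nM Clk4 with 100 uM RS repeat peptide and 1 uM ATP (final) in buffer with 2 mM MgCl2, 0.5 mM EGTA, 2.5 mM DTT, 0.01% Triton X-100; 1 h at room temperature; ADP-Glo luminescence for ADP formed.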

Test [9] has the same target. As to the kind of experiment: qHTS Assay for Inhibitors of CDC-like Kinase 4 (ADP-FP Assay) (AID 1795). Note: % is set by controls: 0 for no effect and ±100 for the full control effect; nearly all actives have a fitted effect of over 60% in size. As to conditions: Transcreener ADP fluorescence polarization; series mostly up to 50 µM. The method, boiled down: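 Recombinant Clk4 (6.25 nM) phosphorylated 100 uM RS repeat peptide with 1 uM ATP in 25 mM Tris pH 7.5, 10 mM MgCl2, 0.5 mM EGTA, 2.5 mM DTT, 0.01% Triton X-100 for 1 h. ADP was detected by Transcreener ADP2 competitive fluorescence polarization after 30 min at room temperature.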

Test [10] has as its target Ubiquitin carboxyl-terminal hydrolase 1 (Homo sapiens) (UniProt O94782). As to the kind of experiment: Inhibitors of USP1/UAF1: Pilot qHTS (AID 504865).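 Note: rhodamine fluorescence freed from ubiquitin-rhodamine substrate followed over time; top concentration of the series differs between compounds; % is set by controls: 0 for no effect and ±100 for the full control effect; nearly all actives have a fitted effect of over 35% in size.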 As to conditions: purified USP1/UAF1, Ub-rhodamine cleavage fluorescence; series mostly up to 54.9 µM. The method, boiled down:
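USP1/UAF1 complex at 1 nM preincubated 15 min at room temperature with compound, then Ub-Rho substrate added at 150 nM final. Fluorescence (480/540 nm) read kinetically in 50 mM HEPES pH 7.8, 0.5 mM EDTA, 1 mM TCEP, 0.1 mg/ml BSA, 0.01% Tween-20.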

The nature of test [11]: Primary qHTS for small molecule stabilizers of the endoplasmic reticulum resident proteome: Secreted ER Calcium Modulated Protein (SERCaMP) assay (AID 1508630). Note: % is set by controls: 0 for no effect and ±100 for the full control effect. As to conditions: SH-SY5Y GLuc-SERCaMP (Gaussia luciferase released on ER calcium loss) secretion, thapsigargin, luminescence; series mostly up to 38.4 µM. The gist of the method:
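GLuc-SERCaMP-expressing SH-SY5Y cells, pretreated 16 h with compound, are challenged with thapsigargin to empty ER calcium stores; after 4 h, coelenterazine is added directly to the medium and luminescence is imaged.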

Test [12] deals with Cytochrome P450 1A2 (Homo sapiens) (UniProt P05177). As to the kind of experiment: p450-cyp1a2 (AID 410; calls by dose curve; note: potency is the fitted concentration of half-maximal effect;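 for activity change, negative = inhibition: -100% = full effect of reference inhibitor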). As to conditions: recombinant CYP1A2, luciferin-ME demethylation, luminescence; series mostly up to 57 µM. The gist of the method:
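20nM CYP1A2 with 100uM Luciferin-ME (at Km) in 100mM KPO4; compound preincubated 10 min, NADPH regeneration added, 60 min at room temperature. Luciferin quantified by luminescence after detection reagent; normalized to 57 uM furafylline.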

Test [13] addresses 3',5'-cyclic-AMP phosphodiesterase 4B (Homo sapiens) (UniProt Q07343). In words: qHTS Assay for Inhibitors of PDE-IV (AID 607; active = well fitted activation curve with a large enough effect in the main read-out, with a control signal flat, not every such curve was filed as active; note: potency is the fitted concentration of half-maximal effect). As to conditions: HEK293 ACTOne CNG channel cells, membrane potential fluorescence; series mostly up to 22.9 µM. The method, boiled down: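 Live HEK293 cells with a modified cyclic nucleotide-gated (CNG) channel report intracellular cAMP via membrane-potential dye fluorescence (ex 535/em 590 nm). Endogenous PDE-IV was targeted. Compounds were tested at up to 22.9 uM final; RO 20-1724 100 uM served as control.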

Test [14] in a line: qHTS Assay for Identification of Small Molecule Agonists for Hypoxia Response Element Signaling Pathway (AID 914; active = well fitted activation curve with a large enough effect in the signal ratio, with a control signal flat, not every such curve was filed as active; the % refers to the signal ratio; note: potency is the fitted concentration of half-maximal effect; for activation: % of control where 0% means no effect). As to conditions: ME-180 (cervical carcinoma) HRE-bla reporter, beta-lactamase ratio, CoCl2, 17 h; activation: active compounds read high. The method, boiled down:
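HRE-bla ME-180 cells with beta-lactamase reporter under hypoxia response element, compounds with EC50 CoCl2 for 17 hours at 37 C. CCF4 substrate, 460nm/530nm emission ratio gave %Activity; AC50 from titration series.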

In test [15] the target is Mitogen-activated protein kinase 10 (Mus musculus) (UniProt Q61831). In words: JNK3 AlphaScreen Assay (AID 530; active = well fitted curve in either direction with a large enough effect, not every such curve was filed as active). As to conditions: JNK3 lysate, c-Jun phosphorylation; series mostly up to 57.1 µM. The method, boiled down:
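Compound titrations were preincubated 15 minutes at room temperature with substrate, antibody and pre-activated JNK3-containing HepG2 lysate. Reactions were started with 10 uM ATP and stopped with EDTA-containing bead buffer for AlphaScreen detection.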
A general note: Bead proximity is the source of the signal in Alpha formats.

The target in test [16] is Cytochrome P450 3A4 (Homo sapiens) (UniProt P08684). As to the kind of experiment: qHTS Assay for Inhibitors and Substrates of Cytochrome P450 3A4 (AID 884). Note: potency is the fitted concentration of half-maximal effect; nearly all actives have a fitted effect of over 50% in size. As to conditions: recombinant CYP3A4, Luciferin-PPXE luminescence; series mostly up to 57.1 µM. The gist of the method:
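20 nM human CYP3A4 with 25 uM Luciferin-PPXE (at KM) in 200 mM KPO4, preincubated 10 min with compound; NADPH regeneration started a 60 min RT reaction. Luciferin detected by luminescence, normalized to 57 uM ketoconazole as full inhibition.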

Test [17] shares this target. In words: qHTS Assay for Activators of Cytochrome P450 3A4 (AID 885). Note: nearly all actives have a fitted effect of over 65% in size. As to conditions: recombinant CYP3A4, Luciferin-PPXE luminescence, 60 min; series mostly up to 57.1 µM. The gist of the method:
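Quantitative HTS format: compounds preincubated with 20nM human CYP3A4 and Luciferin-PPXE substrate at KM, reaction started by NADPH regeneration, stopped after 60 min, luciferase luminescence read 20 min later.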

A number with no mark means an inactive call. Results filed as inconclusive are left out. Activity calls are given as the source filed them. Unless noted, calls come from the whole dose curve; as a rule, active = well fitted curve in the direction sought with a large enough effect; inconclusive = small, poorly fitted or top-dose-only effect, or another doubt; inactive = no such curve, though single readings can be large; an effect the other way counts as inactive or inconclusive.

Chain of Dual specificity protein kinase CLK4 (Homo sapiens) (Q9HAZ1 whole entry, looked up): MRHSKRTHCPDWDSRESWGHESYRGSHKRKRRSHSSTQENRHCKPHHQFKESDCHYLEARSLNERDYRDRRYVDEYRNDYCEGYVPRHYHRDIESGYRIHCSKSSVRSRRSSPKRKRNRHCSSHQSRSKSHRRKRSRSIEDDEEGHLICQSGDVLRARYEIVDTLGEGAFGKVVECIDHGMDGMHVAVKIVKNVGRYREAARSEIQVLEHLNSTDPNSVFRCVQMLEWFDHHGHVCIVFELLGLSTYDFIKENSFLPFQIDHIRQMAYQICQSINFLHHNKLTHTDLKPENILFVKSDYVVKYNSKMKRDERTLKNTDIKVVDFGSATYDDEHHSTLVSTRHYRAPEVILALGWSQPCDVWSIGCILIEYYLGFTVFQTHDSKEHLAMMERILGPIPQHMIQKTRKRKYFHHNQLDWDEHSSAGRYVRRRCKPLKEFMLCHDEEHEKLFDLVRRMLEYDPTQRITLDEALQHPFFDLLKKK
Chain of Lysosomal acid glucosylceramidase (Homo sapiens) (P04062 whole entry, looked up): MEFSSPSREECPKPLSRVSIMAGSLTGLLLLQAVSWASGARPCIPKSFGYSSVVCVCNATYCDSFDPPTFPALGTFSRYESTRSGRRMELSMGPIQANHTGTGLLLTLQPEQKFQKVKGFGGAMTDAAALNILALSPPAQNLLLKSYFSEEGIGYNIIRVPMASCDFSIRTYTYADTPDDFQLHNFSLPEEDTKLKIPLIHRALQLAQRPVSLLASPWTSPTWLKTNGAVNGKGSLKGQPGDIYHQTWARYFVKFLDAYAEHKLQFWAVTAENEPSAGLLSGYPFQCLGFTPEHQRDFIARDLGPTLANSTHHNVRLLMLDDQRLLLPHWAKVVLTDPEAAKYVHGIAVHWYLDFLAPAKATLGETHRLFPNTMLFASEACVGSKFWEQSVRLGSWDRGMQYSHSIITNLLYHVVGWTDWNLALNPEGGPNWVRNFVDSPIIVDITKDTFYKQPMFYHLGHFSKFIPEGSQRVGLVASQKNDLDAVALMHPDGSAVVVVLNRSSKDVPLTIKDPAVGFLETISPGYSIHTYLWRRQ
Chain of Ubiquitin carboxyl-terminal hydrolase 1 (Homo sapiens) (O94782 whole entry, looked up): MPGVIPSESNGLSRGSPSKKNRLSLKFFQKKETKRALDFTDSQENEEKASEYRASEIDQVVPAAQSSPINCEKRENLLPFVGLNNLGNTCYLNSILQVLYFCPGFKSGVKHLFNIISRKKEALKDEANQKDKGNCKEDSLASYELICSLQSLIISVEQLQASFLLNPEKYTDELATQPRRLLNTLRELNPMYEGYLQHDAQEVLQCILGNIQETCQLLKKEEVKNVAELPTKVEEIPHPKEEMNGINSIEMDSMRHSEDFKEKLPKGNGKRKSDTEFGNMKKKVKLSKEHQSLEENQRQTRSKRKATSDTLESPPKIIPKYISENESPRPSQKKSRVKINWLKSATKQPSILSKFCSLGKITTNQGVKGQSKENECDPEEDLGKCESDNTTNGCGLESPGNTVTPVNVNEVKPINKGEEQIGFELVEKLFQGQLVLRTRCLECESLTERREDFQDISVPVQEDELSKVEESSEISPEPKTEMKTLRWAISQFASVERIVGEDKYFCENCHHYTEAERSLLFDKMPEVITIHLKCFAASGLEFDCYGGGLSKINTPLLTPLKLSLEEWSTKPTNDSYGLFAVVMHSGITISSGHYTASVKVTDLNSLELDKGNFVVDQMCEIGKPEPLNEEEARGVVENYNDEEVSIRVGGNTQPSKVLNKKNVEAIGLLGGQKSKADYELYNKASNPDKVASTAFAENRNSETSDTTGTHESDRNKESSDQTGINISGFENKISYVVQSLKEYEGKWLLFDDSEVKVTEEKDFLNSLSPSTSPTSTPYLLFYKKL
Chain of Cytochrome P450 3A4 (Homo sapiens) (P08684 whole entry, looked up): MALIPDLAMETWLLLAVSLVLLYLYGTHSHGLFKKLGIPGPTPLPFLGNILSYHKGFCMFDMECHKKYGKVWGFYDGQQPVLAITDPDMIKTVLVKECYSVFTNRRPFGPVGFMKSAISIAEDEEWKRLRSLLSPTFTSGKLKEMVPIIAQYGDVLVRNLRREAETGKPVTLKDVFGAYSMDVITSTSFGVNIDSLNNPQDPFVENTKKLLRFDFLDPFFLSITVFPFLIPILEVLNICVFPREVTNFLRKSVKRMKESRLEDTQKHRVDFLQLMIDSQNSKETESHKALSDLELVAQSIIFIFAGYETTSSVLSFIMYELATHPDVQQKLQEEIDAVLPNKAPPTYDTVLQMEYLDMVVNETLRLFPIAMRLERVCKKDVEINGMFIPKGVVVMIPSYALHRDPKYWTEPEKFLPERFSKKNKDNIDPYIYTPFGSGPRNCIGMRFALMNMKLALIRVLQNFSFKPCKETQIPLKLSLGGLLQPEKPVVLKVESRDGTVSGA
Chain of Cytochrome P450 1A2 (Homo sapiens) (P05177 whole entry, looked up): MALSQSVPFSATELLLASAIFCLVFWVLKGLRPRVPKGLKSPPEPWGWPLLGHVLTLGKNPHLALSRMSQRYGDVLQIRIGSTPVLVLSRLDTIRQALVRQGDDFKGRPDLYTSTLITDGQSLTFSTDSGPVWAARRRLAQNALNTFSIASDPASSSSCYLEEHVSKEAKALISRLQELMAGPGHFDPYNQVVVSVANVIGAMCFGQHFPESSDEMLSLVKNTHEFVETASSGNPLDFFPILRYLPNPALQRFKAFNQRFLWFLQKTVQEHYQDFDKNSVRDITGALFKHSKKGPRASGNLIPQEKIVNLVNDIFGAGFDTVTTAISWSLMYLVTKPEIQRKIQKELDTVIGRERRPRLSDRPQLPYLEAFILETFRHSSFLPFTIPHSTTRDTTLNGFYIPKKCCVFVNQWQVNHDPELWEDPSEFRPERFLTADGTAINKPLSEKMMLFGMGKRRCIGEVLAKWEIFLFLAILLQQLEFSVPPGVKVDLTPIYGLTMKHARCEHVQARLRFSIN
Chain of Glucocorticoid receptor (Homo sapiens) (P04150 whole entry, looked up, the tested form may be a part): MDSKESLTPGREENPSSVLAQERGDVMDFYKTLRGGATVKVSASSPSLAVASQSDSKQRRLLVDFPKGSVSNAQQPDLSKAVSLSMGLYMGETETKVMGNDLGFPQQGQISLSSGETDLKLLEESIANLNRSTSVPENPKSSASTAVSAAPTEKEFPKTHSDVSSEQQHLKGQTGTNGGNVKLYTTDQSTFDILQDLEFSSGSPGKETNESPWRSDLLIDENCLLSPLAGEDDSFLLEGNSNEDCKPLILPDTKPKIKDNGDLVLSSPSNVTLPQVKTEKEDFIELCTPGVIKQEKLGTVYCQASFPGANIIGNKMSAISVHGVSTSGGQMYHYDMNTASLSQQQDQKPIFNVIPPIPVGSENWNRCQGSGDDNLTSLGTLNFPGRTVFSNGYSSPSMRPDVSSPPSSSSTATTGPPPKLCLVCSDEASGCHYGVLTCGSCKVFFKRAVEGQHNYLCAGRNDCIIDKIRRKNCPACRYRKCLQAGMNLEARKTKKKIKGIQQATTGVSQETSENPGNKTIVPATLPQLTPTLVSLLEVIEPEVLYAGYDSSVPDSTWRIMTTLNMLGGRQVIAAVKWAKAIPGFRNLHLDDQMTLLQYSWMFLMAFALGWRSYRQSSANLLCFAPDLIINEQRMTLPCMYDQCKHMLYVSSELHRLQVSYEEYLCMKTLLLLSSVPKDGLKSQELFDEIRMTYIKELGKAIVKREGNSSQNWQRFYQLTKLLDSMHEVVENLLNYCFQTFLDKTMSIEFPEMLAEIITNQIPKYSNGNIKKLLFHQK
Chain of 3',5'-cyclic-AMP phosphodiesterase 4B (Homo sapiens) (Q07343 whole entry, looked up): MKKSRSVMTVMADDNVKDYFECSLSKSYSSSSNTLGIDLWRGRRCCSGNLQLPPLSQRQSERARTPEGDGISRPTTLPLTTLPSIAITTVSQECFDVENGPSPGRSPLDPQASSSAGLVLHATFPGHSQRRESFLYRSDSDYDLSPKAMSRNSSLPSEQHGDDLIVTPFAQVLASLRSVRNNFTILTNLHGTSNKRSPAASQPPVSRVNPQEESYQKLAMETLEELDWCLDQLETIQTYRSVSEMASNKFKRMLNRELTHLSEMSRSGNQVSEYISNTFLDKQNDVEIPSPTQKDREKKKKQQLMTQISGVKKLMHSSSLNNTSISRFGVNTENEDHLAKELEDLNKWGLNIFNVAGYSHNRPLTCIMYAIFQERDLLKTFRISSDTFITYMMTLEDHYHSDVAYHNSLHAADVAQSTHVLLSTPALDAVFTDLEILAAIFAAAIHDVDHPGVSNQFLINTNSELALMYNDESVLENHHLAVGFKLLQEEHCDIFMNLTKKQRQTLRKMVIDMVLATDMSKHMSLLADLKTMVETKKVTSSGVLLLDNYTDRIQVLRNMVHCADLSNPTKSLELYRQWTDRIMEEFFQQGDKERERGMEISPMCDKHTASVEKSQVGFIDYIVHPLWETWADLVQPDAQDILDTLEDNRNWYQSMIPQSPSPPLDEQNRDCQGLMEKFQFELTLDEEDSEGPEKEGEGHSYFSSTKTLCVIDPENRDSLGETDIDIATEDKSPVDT

With `COc1cccc(Cn2c(=O)c(-c3cc(F)cc(F)c3)nc3cncnc32)c1`, the Potency in [1] was above 11.4 µM; in test [5], above 9.22 µM; in test [6] it was above 46 µM. Moreover, the activity change, negative = inhibition is 0.277% in [2] and 0.731% in test [3]. The activity, negative = inhibition in [4] was -1.76%. Further, the Potency entry in test [7], in test [8], in test [9] and in [10] was “inactive” each time. For the same compound, in [11], the result was inactive.

`COCCn1c(=O)c(-c2ccc(F)cc2)nc2cnc(N(C)C)nc21`: the Potency is above 11.4 µM in test [1]; 2 µM (active) in test [12]; above 9.22 µM in test [5]; above 46 µM in test [6]; 1.58 µM (active) in test [13]. Also, the activity change, negative = inhibition in test [2] is -1.02%; in test [3], 10.7%. The Potency entry in test [7], in test [8], in [9] and in test [10] was “inactive” in each case. For the same compound, the result in [11] was inactive.

`O=c1c(-c2ccc(F)cc2)nc2cnc(N3CCOCC3)nc2n1CCc1ccccc1`: the Potency in test [1] was above 11.4 µM; in test [12] it was 25.1 µM (active); in [5], above 9.22 µM; in [6], above 46 µM; in test [14], 501 nM (active). In addition, the values for the activity change, negative = inhibition in test [2] and in [3] were 79.3% [activator] (active) and 103% [activator] (active), respectively. The Potency result in [13], in test [7], in [8], in test [9] and in test [10] was “inactive” each time. For the same compound, the result in test [11] was inactive.

`CCNc1ncc2nc(-c3ccc(F)cc3)c(=O)n(C[C@H]3CCCO3)c2n1`: the Potency in test [1] was above 11.4 µM; in [12], 1.26 µM (active); in test [5], above 9.22 µM; in test [6], above 46 µM. The activity change, negative = inhibition in [2] was -0.226%; in test [3], 12.6%. Besides, the Potency entry in [15], in test [7], in test [8], in [9] and in test [10] was “inactive” in each case. For the same compound, the outcome in [11] was inactive.

Turning to `COc1ccccc1-c1cncnc1N(C)Cc1ccco1`, the Potency in test [1] is above 11.4 µM; in test [12] it was 15.8 µM (active); in test [5], above 46 µM; in test [6], above 46 µM; in test [16] it was 1.26 µM (active). Also, in [2], the activity change, negative = inhibition was -9.6%. Moreover, the activity, negative = inhibition in test [4] is 17%. The Potency result in [15], in [13], in [17], in test [7], in test [8] and in test [9] was “inactive” each time. The Potency entry in test [10] is “inactive”. Further, the activation in test [14] was -12.2%. Moreover, the result in [11] was inactive.

Regarding `CN(C)c1ncc2nc(-c3ccccc3)c(=O)n(CCC#N)c2n1`, the Potency in [1] is above 11.4 µM; in test [12], 1.58 µM (active); in test [5], above 9.22 µM; in [6], above 46 µM. Further, the activity change, negative = inhibition in test [2] is -4.57%. For the same compound, the Potency result in [15], in [7], in test [8], in [9] and in test [10] was “inactive” each time. Also, the outcome in test [11] was inactive.

Take `N#CCCn1c(=O)c(CCc2ccccc2)nc2cnc(Nc3ccccc3)nc21`: the Potency in [1] was above 11.4 µM; in [5] it was above 9.22 µM; in test [6], above 46 µM. In addition, the activity change, negative = inhibition in test [2] was -27.7%; in test [3], -25.2%. The Potency result in test [12], in test [15], in test [13], in [17], in test [7] and in test [8] was “inactive” throughout. Further, the Potency entry in [9] and in test [10] was “inactive” each time. For the same compound, the result in test [11] was inactive.

The record behind these values is PubChem BioAssay (NCATS).
